The panel holds about 83,000 compounds, 20% with a hit somewhere; the sample as a whole holds those more often.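 For each line, cells grew in 96-well plates with the test compound present at a single concentration for 48 hours.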 A number with no mark means an inactive call. Active and inactive are the calls of the source. The calls were made as follows: active = growth percent below 10; inactive = the rest.

The first assay has as its system MALME-3M melanoma. Put plainly: NCI-60 one-dose screen, 48 h (100 = growth as untreated, 0 = no growth, -100 = all killed). To be noted: 10 µM unless noted.
Consider `CC1=C(C(=O)c2ccccc2)C(c2ccc(-n3cncn3)cc2)n2c(nc3ccccc32)N1` (centres undefined), for which the growth is 81%. With `CN(C)CCCNC(=O)c1cc(NC(=O)c2cc(NC(=O)c3ccc(C#Cc4ccccc4)cc3)cn2C)cn1C`, the growth is -95.8% (active). On the same count and under the same terms, then `COc1cccc(/C=C/c2nc3ccccc3c(=O)n2CC(=O)Nc2ccc(Cl)cc2)c1`, with 67.3%.

Another assay has as its system MDA-MB-231 breast. The assay is described as above. Conditions: 10 µM unless noted.
Turning to `COC(=O)C[C@](O)(CCCC(C)(C)O)C(=O)O[C@H]1C(OC)=C[C@@]23CCCN2CCc2cc4c(cc2[C@@H]13)OCO4`, the growth was -20.4% (active). In the case of `COc1cc(/C=C2\C(=N)N=C(SCc3nc4ccccc4[nH]3)NC2=O)ccc1O`, the growth was 86.4%. The same measure, in the same setting: then `N/C(=N\N=C\c1ccc([N+](=O)[O-])cc1)c1c(N)nc(=S)[nH]c1-c1ccc(Cl)cc1Cl`, with 77.5%; and `CC1(c2cc3cc(Cl)ccc3oc2=O)NC(=O)c2c(/C=C/C(=O)OC3CC4CCC3(C)C4(C)C)cccc2N1` (centres undefined), with 75.1%; and `O=C(N=Nc1c(O)[nH]c2ccc(Cl)cc12)c1ccc2nc(-c3ccccc3)[nH]c2c1`, with -33.1% (active). `CC1(C)CC[C@]2(C(=O)Nc3ccccc3)CC[C@]3(C)C(=CCC4[C@@]5(C)C[C@@H](O)[C@H](O)[C@@](C)(CO)C5CC[C@]43C)C2C1` (some centres undefined): the growth is 53.5%. For the molecule `O=c1[nH]c2ccccc2cc1CSc1cccc(Nc2nccc(-c3ccc4ccccc4c3)n2)c1`, the growth is 95.6%.

For `Clc1cccc(N/N=C/c2c[nH]c3ccc(Br)cc23)n1`, the growth was -67.7% (active).

Take `CN(C)c1nc(NCCNS(=O)(=O)c2ccc(C(=O)/C=C/c3ccc(F)cc3)cc2)nc(Nc2ccc(F)cc2)n1`: the growth is -93% (active).

With `CC(C)(C)OC(=O)/C=C/c1cccc2c1C(=O)NC(C)(c1cc3cc(Cl)ccc3oc1=O)N2` (centres undefined), the growth was 67.1%.

Turning to `Cc1ccc(C2CC(c3ccc(S(=O)(=O)NCCNc4nc(Nc5ccc(F)cc5)nc(N(C)C)n4)cc3)=Nc3c(N)nc(N)nc3N2)cc1` (centres undefined), the growth was 32.5%.

Turning to `COc1ccc(-c2c(Nn3cnnn3)no[n+]2[O-])cc1`, the growth was 38.8%. As for `Cn1cc(NC(=O)c2cc(NC(=O)c3ccc(C#Cc4ccccc4)cc3)cn2C)cc1C(=O)NCCCN1CCOCC1`, the growth is 4.99% (active).

As to `COc1cc(NC(=O)c2cccc(C3CCc4c(cc(OC)c(OC)c4OC)O3)c2)cc(OC)c1OC` (centres undefined), the growth is 28.3%. In the case of `COc1ccc(-c2nnc3ccc(N/N=C/c4ccc(C)cc4)nn23)cc1`, the growth was 65.4%. As for `Cc1ccc(-n2c(-c3cc4ccccc4nc3Cl)noc2=O)cc1`, the growth was 63.6%.

On to `CCCCNC(=S)Nc1ccc(OCc2nc3ccccc3[nH]2)cc1`, for which the growth was 65.2%. For the molecule `COc1ccc(-c2nc3cc(C)ccc3n2CC(=O)N=Nc2c(O)[nH]c3ccccc23)cc1`, the growth is -54.2% (active). `COc1ccc(-c2nc3ccc(C(=O)NN4C(=O)c5ccc([N+](=O)[O-])cc5C4=O)cc3[nH]2)cc1`: the growth was 90.1%.

Regarding `O=c1oc2ccccc2cc1-c1csc(N=Nc2c(O)[nH]c3ccc(Cl)cc23)n1`, the growth was 113%. On to `CN(C)c1ccnc(CNCCSC2(c3ccccc3)c3ccccc3C=Cc3ccccc32)c1`, for which the growth is -49.5% (active). Take `COc1cc2c(c(OC)c1OC)C(=O)CC(c1cccc(NC(=O)c3cc(NC(=O)[C@@H](N)CO)ccc3C)c1)O2` (some centres undefined): the growth was 111%. Same read-out and setting: as for `COc1ccc(C(=O)/C=C/c2c(F)cccc2Cl)cc1S(N)(=O)=O`, the figure is 17.2%.

`O=C(Nc1cccc(-n2cnc3cc(-c4ccc(O)cc4)ccc32)c1)C1CC1`: the growth was 32.3%.

Regarding `COc1ccc(C2(SCCNCc3cc(N(C)C)ccn3)c3ccccc3C=Cc3ccccc32)cc1`, the growth was -29.2% (active).

Consider `N/C(=N\c1nc2ccccc2s1)NC(=O)Nc1ccccc1Br`, for which the growth is -50.3% (active).

Take `COc1ccc(C2=NN(c3ccccc3)C(c3ccc(OC)c(OCc4ccccc4)c3)C2)cc1OC` (centres undefined): the growth was 100%. Still for that read-out and setting: then `CN(C)CCCNC(=O)c1cc(NC(=O)c2cc(NC(=O)c3ccc(C#Cc4ccccc4)cc3)cn2C)cn1C`, with -68.8% (active); and `COc1cccc(/C=C/c2nc3ccccc3c(=O)n2CC(=O)Nc2ccc(Cl)cc2)c1`, with 27.9%.

A further assay has as its system RXF 393 renal. Described as above. To be noted: 10 µM unless noted.
In the case of `COC(=O)C[C@](O)(CCCC(C)(C)O)C(=O)O[C@H]1C(OC)=C[C@@]23CCCN2CCc2cc4c(cc2[C@@H]13)OCO4`, the growth was -31.8% (active).

For `COc1cc(/C=C2\C(=N)N=C(SCc3nc4ccccc4[nH]3)NC2=O)ccc1O`, the growth is 113%.

Turning to `N/C(=N\N=C\c1ccc([N+](=O)[O-])cc1)c1c(N)nc(=S)[nH]c1-c1ccc(Cl)cc1Cl`, the growth is 73.1%. On the same count and under the same terms, as for `CC1(c2cc3cc(Cl)ccc3oc2=O)NC(=O)c2c(/C=C/C(=O)OC3CC4CCC3(C)C4(C)C)cccc2N1` (centres undefined), the figure is 52%. The same measure, in the same setting: then `O=C(N=Nc1c(O)[nH]c2ccc(Cl)cc12)c1ccc2nc(-c3ccccc3)[nH]c2c1`, with 59.1%; and `O=C(O)c1cccc(-c2ccc(/C=N/NC(=O)c3[nH]c4ccc(Br)cc4c3-c3ccccc3)o2)c1`, with 24.7%. With `CC1(C)CC[C@]2(C(=O)Nc3ccccc3)CC[C@]3(C)C(=CCC4[C@@]5(C)C[C@@H](O)[C@H](O)[C@@](C)(CO)C5CC[C@]43C)C2C1` (some centres undefined), the growth is 17.6%. Still for that read-out and setting: as for `O=c1[nH]c2ccccc2cc1CSc1cccc(Nc2nccc(-c3ccc4ccccc4c3)n2)c1`, the figure is 81.3%; as for `Clc1cccc(N/N=C/c2c[nH]c3ccc(Br)cc23)n1`, 31.6%; as for `CSc1ccc(NC(=O)c2ccc3nnn(/C(C#N)=C/c4ccccn4)c3c2)cc1`, -98.6% (active). Consider `Cc1c(C(=O)NNC(=O)c2ccc(Cl)cc2)nnn1-c1ccc(Cl)cc1`, for which the growth was 92.7%. On the same count and under the same terms, as for `CN(C)c1nc(NCCNS(=O)(=O)c2ccc(C(=O)/C=C/c3ccc(F)cc3)cc2)nc(Nc2ccc(F)cc2)n1`, the figure is -97% (active); as for `CNC(=O)c1cc(Oc2ccc3nc(NC(=O)Nc4cccc(OC(F)(F)F)c4)sc3c2)ccn1`, -40.1% (active); as for `CC(C)(C)OC(=O)/C=C/c1cccc2c1C(=O)NC(C)(c1cc3cc(Cl)ccc3oc1=O)N2` (centres undefined), 10.2%.

On to `Cc1ccc(C2CC(c3ccc(S(=O)(=O)NCCNc4nc(Nc5ccc(F)cc5)nc(N(C)C)n4)cc3)=Nc3c(N)nc(N)nc3N2)cc1` (centres undefined), for which the growth was 27.2%. Still for that read-out and setting: as for `CC1=C(C(=O)OC(C)C)C(c2cccc(O)c2)NC(=S)N1` (centres undefined), the figure is 110%; as for `C[C@H](Nc1nc(NCCc2ccccc2)nc2ccccc12)c1ccccc1`, -90.5% (active). As for `COc1ccc(-c2c(Nn3cnnn3)no[n+]2[O-])cc1`, the growth was 42.5%. Same read-out and setting: then `Cn1cc(NC(=O)c2cc(NC(=O)c3ccc(C#Cc4ccccc4)cc3)cn2C)cc1C(=O)NCCCN1CCOCC1`, with -4.28% (active); and `COc1cc(NC(=O)c2cccc(C3CCc4c(cc(OC)c(OC)c4OC)O3)c2)cc(OC)c1OC` (centres undefined), with 47.4%; and `COc1ccc(-c2nnc3ccc(N/N=C/c4ccc(C)cc4)nn23)cc1`, with 62.2%. As to `Cc1ccc(-n2c(-c3cc4ccccc4nc3Cl)noc2=O)cc1`, the growth is 92.4%. For `CC(=O)Oc1ccccc1C(=O)[Se]CC(=O)Nc1cccc(C(F)(F)F)c1`, the growth is -25.5% (active). The same measure, in the same setting: as for `N#Cc1c(-c2ccccc2Cl)cc(-c2ccc3ccccc3c2)[nH]c1=O`, the figure is -6.69% (active); as for `CCCCNC(=S)Nc1ccc(OCc2nc3ccccc3[nH]2)cc1`, 99.5%; as for `COc1ccc(-c2nc3cc(C)ccc3n2CC(=O)N=Nc2c(O)[nH]c3ccccc23)cc1`, -29.7% (active). `COc1ccc(-c2nc3ccc(C(=O)NN4C(=O)c5ccc([N+](=O)[O-])cc5C4=O)cc3[nH]2)cc1`: the growth is 68.4%.

Regarding `CN(C)c1ccnc(CNCCSC2(c3ccccc3)c3ccccc3C=Cc3ccccc32)c1`, the growth is -36.6% (active).

`COc1cc2c(c(OC)c1OC)C(=O)CC(c1cccc(NC(=O)c3cc(NC(=O)[C@@H](N)CO)ccc3C)c1)O2` (some centres undefined): the growth was 119%.

As to `COc1ccc(C(=O)/C=C/c2c(F)cccc2Cl)cc1S(N)(=O)=O`, the growth is -44.4% (active). As to `O=C(Nc1cccc(-n2cnc3cc(-c4ccc(O)cc4)ccc32)c1)C1CC1`, the growth is 14.1%. The same measure, in the same setting: then `COc1ccc(C2(SCCNCc3cc(N(C)C)ccn3)c3ccccc3C=Cc3ccccc32)cc1`, with 8.16% (active); and `N/C(=N\c1nc2ccccc2s1)NC(=O)Nc1ccccc1Br`, with 0.178% (active); and `COc1ccc(C2=NN(c3ccccc3)C(c3ccc(OC)c(OCc4ccccc4)c3)C2)cc1OC` (centres undefined), with 98.1%. Take `CC1=C(C(=O)c2ccccc2)C(c2ccc(-n3cncn3)cc2)n2c(nc3ccccc32)N1` (centres undefined): the growth is 73.6%.

For `CN(C)CCCNC(=O)c1cc(NC(=O)c2cc(NC(=O)c3ccc(C#Cc4ccccc4)cc3)cn2C)cn1C`, the growth was -37.7% (active). Still for that read-out and setting: as for `COc1cccc(/C=C/c2nc3ccccc3c(=O)n2CC(=O)Nc2ccc(Cl)cc2)c1`, the figure is 83.5%.

The values are drawn from PubChem BioAssay (NCI).
